Several values for one entry are separate records, joined by “and”; a condition that tells them apart may be missing. Equal entries are not always repeated. Results filed as inconclusive are left out. Some structures have more than one record in an assay (separate samples or runs), and their calls can disagree. Activity calls are given as the source filed them. Unless noted, calls come from the whole dose curve; as a rule, active = well fitted curve in the direction sought with a large enough effect in the repeat runs; inconclusive = weak or mixed curves; inactive = no such curve, though single readings can be large; an effect the other way counts as inactive or inconclusive.
Columns and labels:
[1] = A CellTox Green Cytotoxicity Assay to monitor cytotoxicity in HepG2 cells - 8 hour (AID 1224890); note: nearly all actives have a fitted effect of over 45% in size
Procedure, shortened: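 Using 1536-well format, dye-containing HepG2 suspension was seeded, allowed 5 h at 37 C/5% CO2, dosed by pintool with compounds, positive and negative controls, and imaged for fluorescence across 40 h.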

[2] = qHTS assay to identify small molecule antagonists of the estrogen receptor alpha (ER-alpha) signaling pathway using the BG1 cell line in the presence of 0.1 nM 17-beta-estradiol - cell viability counter screen (AID 1259241); note: nearly all actives have a fitted effect of over 40% in size
Procedure, shortened: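 Measures cytotoxicity alongside the ER-alpha antagonist readout: VM7Luc4E2 cells, charcoal-stripped serum, 0.1 nM 17beta-estradiol final, 22 hr compound incubation at 37C, CellTiter-Fluor fluorescence.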

[3] = qHTS assay to identify small molecule antagonists of the androgen receptor (AR) signaling pathway using the MDA cell line in the presence of 0.5 nM R1881 - cell viability counter screen (AID 1259242); note: nearly all actives have a fitted effect of over 45% in size
Procedure, shortened: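 Viability of MDA-kb2 cells was multiplexed with the luciferase AR readout; after 16 hr with compounds and R1881 at 0.5 nM final, CellTiter-Fluor fluorescence was recorded.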

[4] = qHTS assay to identify small molecule phospholipidosis (PLD) inducers (AID 1259344; active = well fitted curve in the direction sought with a large enough effect; an effect the other way counts as inactive or inconclusive)
Procedure, shortened: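 Fluorescent phospholipid staining (LipidTOX Red) measured by automated microscopy in fixed HepG2 cells after 24 h treatment; nuclei counterstained with Hoechst 33342; amiodarone as reference inducer.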

[5] = qHTS assay to identify small molecule HDAC inhibitors - cell viability counter screen (AID 1259365); note: series mostly up to about 92 µM; nearly all actives have a fitted effect of over 50% in size
Procedure, shortened: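 Following a 2hr exposure of overnight-plated wild-type HCT-116 cells to DMSO-delivered compounds, CellTiter-Glo was added and luminescence recorded after 30min at room temperature.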

[6] = qHTS assay to identify small molecule agonists of the sonic hedgehog signaling (Shh) pathway - cell viability counter screen (AID 1259366); note: nearly all actives have a fitted effect of over 50% in size
Procedure, shortened: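 After a 4hr attachment at 37C, NIH/3T3 cells bearing an integrated Gli1-driven luciferase reporter were dosed with compounds. Treatment lasted 24hr, with the final hour including CellTiter-Fluor for a fluorescence viability measurement.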

[7] = qHTS assay to identify small molecule antagonists of the sonic hedgehog signaling (Shh) pathway - cell viability counter screen (AID 1259367); note: nearly all actives have a fitted effect of over 55% in size
Procedure, shortened: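 Using CellTiter-Fluor, viability of Gli1-Luc reporter 3T3 cells is read by fluorescence in the wells used for the Shh luciferase assay. Treatment lasts 23 hr with conditioned medium, then reagent 1 hr at 37C.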

[8] = qHTS assay to identify small molecule agonists of the sonic hedgehog signaling (Shh) pathway (AID 1259368; calls by dose curve;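 note: NIH/3T3-derived 3T3Gli1-Luc cells carrying a stable Gli1-driven firefly luciferase reporter; series mostly up to about 92 µM; nearly all actives have a fitted effect of over 15% in size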)
Procedure, shortened: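 A Gli1 transcriptional response element controlled firefly luciferase in 3T3Gli1-Luc cells. Compounds and a positive control were added 4 hr after plating, and cells were incubated a further 24 hr at 37 C before luminescence detection.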

[9] = qHTS assay to identify small molecule antagonists of the sonic hedgehog signaling (Shh) pathway (AID 1259369; calls by dose curve; note: nearly all actives have a fitted effect of over 45% in size; note: potency is the fitted concentration of half-maximal effect)
Procedure, shortened: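 For antagonist detection, the reporter line received test compounds together with conditioned medium, incubated 24hr at 37 C, 5% CO2, then luminescence was recorded following 30min room-temperature luciferase reagent incubation.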

[10] = molecular target: Estrogen receptor beta (Homo sapiens) (UniProt Q92731); experiment: qHTS assay to identify small molecule agonists of the estrogen receptor beta (ER-beta) signaling pathway (AID 1259377; active = well fitted activation curve with a large enough effect in the signal ratio in the repeat runs, not every such curve was filed as active; the % refers to the signal ratio)
Procedure, shortened: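 In HEK293T cells bearing a UAS-beta-lactamase reporter under ER-beta control, DMSO-delivered compounds were incubated for 16 hr at 37C. Activity was detected as fluorescence 2 hours after LiveBLAzer B/G FRET substrate addition.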

[11] = molecular target: Estrogen receptor beta (Homo sapiens) (UniProt Q92731); experiment: qHTS assay to identify small molecule antagonists of the estrogen receptor beta (ER-beta) signaling pathway (AID 1259378; active = well fitted inhibition curve with a large enough effect in the signal ratio in the repeat runs, not every such curve was filed as active; the % refers to the signal ratio)
Procedure, shortened: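 Antagonist mode: compounds added to beta-lactamase reporter HEK293T ER-beta-UAS cells stimulated with E2 (1nM final), 16 hr at 37C. LiveBLAzer B/G FRET substrate, 2 hours room temperature, fluorescence read-out.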

[12] = qHTS assay to identify small molecule agonists of the androgen receptor (AR) signaling pathway in the presence of an antagonist - cell viability counter screen (AID 1259379); note: nearly all actives have a fitted effect of over 25% in size; note: potency is the fitted concentration of half-maximal effect
Procedure, shortened: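 Seed MDA-kb2 at 3,000 cells/well; incubate 5 hr, 37C, 0% CO2. Add nilutamide to 3.0uM final, then pin compounds at 15 concentrations. Incubate 16 hr. Add CellTiter-Fluor at 15 hr, read fluorescence after 1 hr.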

[13] = qHTS assay to identify small molecule antagonists of the estrogen receptor beta (ER-beta) signaling pathway - cell viability counter screen (AID 1259382);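 note: HEK293T cells carrying ER-beta-UAS-bla reporter stimulated with estradiol; series mostly up to about 92 µM; nearly all actives have a fitted effect of over 55% in size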
Procedure, shortened: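 In this multiplexed counter screen, cells were seeded at 2,000 per well in medium with 2% charcoal-stripped FBS and incubated 6 hr before compound and 1nM final E2 were added. Sixteen hours later, ATP-based luminescence reported viability.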

[14] = qHTS assay to identify small molecule agonists or antagonists of the thyroid stimulating hormone receptor (TSHR) signaling pathway - wild type cell line counter screen (AID 1259384; calls by dose curve)
Procedure, shortened: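 Counter screen in untransfected Hek293: compounds (15-point titration, triplicate) plus phosphodiesterase inhibitor Ro20-1724 added after 18 h plating; 30 min RT. Intracellular cAMP via competitive d2/cryptate immunoassay, 1 h incubation.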

[15] = molecular target: Estrogen receptor (Homo sapiens) (UniProt P03372); experiment: qHTS assay to identify small molecule antagonists of the estrogen receptor alpha (ER-alpha) signaling pathway using the BG1 cell line in the presence of 0.1 nM 17-beta-estradiol (AID 1259244); note: nearly all actives have a fitted effect of over 50% in size
Procedure, shortened: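 Estradiol at 0.1 nM (final) stimulates the endogenous ER-alpha of VM7Luc4E2 cells carrying an ERE-driven luciferase; compounds are co-incubated 22 h at 37C and luciferase output quantified by luminescence.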

[16] = qHTS assay to identify small molecule agonists of the estrogen receptor beta (ER-beta) signaling pathway - cell viability counter screen (AID 1259380); note: nearly all actives have a fitted effect of over 30% in size; note: potency is the fitted concentration of half-maximal effect
Procedure, shortened: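 CellTiter-Glo read, 30 min RT, same wells as bla assay; cells ER-beta-UAS-bla HEK293T; 16 hr compound, 37C; medium 2% charcoal-stripped FBS.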

[17] = molecular target: Estrogen receptor (Homo sapiens) (UniProt P03372); experiment: qHTS assay to identify small molecule agonists of the estrogen receptor alpha (ER-alpha) signaling pathway in the presence of an antagonist (AID 1259383; calls by dose curve; note: top concentration of the series differs between compounds; nearly all actives have a fitted effect of over 15% in size)
Procedure, shortened: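 Stably transfected VM7Luc4E2 reporter cells, kept 5 days in charcoal-stripped serum, received ICI-182,780 at 10.0nM final before compound addition. Following 22hr incubation at 37C and 5% CO2, luciferase signal was read by luminescence.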

[18] = qHTS assay to identify small molecule HDAC inhibitors (AID 1259364); note: potency is the fitted concentration of half-maximal effect;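 note: wild-type HCT-116 cells with endogenous class I/II HDAC activity; nearly all actives have a fitted effect of over 45% in size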
Procedure, shortened: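 Read-out: luminescence of HDAC-Glo I/II reagent, 30 min RT, reflecting class I/II deacetylase activity in whole HCT-116 cells pre-exposed 2 h to DMSO-dissolved compounds.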

[19] = molecular target: Androgen receptor (Homo sapiens) (UniProt P10275); experiment: qHTS assay to identify small molecule antagonists of the androgen receptor (AR) signaling pathway using the MDA cell line in the presence of 0.5 nM R1881 (AID 1259243); note: nearly all actives have a fitted effect of over 50% in size; note: potency is the fitted concentration of half-maximal effect
Procedure, shortened: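 Reporter cells cultured without CO2 receive test chemicals, then 0.5 nM R1881 final; after 16 hr at 37C, ONE-Glo is added and light output recorded.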

[20] = molecular target: Androgen receptor (Homo sapiens) (UniProt P10275); experiment: qHTS assay to identify small molecule agonists of the androgen receptor (AR) signaling pathway in the presence of an antagonist (AID 1259381; calls by dose curve; note: nearly all actives have a fitted effect of over 15% in size)
Procedure, shortened: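 Test compounds at 15 concentrations were incubated for 16hr with MDA-kb2 reporter cells in presence of 3.0uM nilutamide (final). Signal: ONE-Glo luciferase luminescence.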

Measured: Potency

Sequence of Androgen receptor (Homo sapiens) (P10275 whole entry, looked up): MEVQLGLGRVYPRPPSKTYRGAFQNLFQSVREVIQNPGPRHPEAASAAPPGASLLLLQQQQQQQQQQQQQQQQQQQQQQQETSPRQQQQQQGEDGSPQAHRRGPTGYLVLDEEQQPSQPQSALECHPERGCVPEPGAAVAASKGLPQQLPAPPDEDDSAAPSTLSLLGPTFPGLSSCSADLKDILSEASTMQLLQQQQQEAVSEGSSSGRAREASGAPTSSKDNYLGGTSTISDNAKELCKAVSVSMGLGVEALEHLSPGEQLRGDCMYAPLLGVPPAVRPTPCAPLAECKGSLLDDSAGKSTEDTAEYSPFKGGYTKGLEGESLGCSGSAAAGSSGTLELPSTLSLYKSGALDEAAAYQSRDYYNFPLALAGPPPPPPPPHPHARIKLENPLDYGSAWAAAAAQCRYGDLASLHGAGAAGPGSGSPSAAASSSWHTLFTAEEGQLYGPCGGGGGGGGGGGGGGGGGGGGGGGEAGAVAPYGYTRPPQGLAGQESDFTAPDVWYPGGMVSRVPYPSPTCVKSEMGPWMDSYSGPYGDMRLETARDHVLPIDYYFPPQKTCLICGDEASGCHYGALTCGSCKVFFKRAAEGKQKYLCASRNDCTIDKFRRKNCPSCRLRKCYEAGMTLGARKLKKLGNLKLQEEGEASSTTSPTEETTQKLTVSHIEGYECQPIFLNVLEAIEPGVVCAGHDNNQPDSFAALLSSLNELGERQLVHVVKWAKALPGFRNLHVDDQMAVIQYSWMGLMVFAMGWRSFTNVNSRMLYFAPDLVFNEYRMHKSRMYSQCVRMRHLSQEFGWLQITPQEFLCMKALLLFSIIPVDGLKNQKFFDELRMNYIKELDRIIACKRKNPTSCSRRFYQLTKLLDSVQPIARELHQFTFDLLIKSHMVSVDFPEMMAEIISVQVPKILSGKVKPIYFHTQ
Sequence of Estrogen receptor beta (Homo sapiens) (Q92731 whole entry, looked up): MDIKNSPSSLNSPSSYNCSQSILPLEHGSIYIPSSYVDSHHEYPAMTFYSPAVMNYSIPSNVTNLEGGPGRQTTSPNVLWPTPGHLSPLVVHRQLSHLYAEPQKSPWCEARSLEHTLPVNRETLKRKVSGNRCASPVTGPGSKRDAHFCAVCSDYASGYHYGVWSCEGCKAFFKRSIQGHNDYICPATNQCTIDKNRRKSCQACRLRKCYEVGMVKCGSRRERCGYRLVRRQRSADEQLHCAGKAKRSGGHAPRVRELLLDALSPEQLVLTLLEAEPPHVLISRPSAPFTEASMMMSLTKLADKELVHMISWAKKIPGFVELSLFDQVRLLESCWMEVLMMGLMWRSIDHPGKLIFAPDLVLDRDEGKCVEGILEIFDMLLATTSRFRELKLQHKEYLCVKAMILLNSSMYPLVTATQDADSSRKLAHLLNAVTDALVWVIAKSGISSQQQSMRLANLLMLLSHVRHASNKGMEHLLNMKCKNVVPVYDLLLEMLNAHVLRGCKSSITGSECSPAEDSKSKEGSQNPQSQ
Sequence of Estrogen receptor (Homo sapiens) (P03372 whole entry, looked up): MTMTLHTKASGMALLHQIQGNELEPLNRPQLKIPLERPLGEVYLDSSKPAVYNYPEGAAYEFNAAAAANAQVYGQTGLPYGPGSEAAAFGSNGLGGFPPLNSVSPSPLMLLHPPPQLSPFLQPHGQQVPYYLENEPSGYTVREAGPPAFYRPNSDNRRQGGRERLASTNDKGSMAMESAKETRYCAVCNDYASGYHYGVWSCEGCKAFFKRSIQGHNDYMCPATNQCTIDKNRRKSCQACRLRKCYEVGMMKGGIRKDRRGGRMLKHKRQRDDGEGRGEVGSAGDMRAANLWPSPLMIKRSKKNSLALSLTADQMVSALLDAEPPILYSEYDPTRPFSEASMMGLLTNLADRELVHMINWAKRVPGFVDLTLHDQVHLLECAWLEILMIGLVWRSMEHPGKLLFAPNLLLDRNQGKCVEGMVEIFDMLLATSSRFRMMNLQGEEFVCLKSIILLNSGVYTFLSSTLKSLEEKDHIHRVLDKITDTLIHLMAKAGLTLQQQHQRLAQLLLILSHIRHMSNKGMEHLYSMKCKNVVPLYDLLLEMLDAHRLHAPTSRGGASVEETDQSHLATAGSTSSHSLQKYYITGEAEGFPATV

CN1C(=O)CCS(=O)(=O)C1c1ccc(Cl)cc1 (centres undefined)
not listed: [15] | [16] | [17] | [18] | [19] | [20]
inactive: all other assays above

CCOP(=S)(OCC)Oc1ccc([N+](=O)[O-])cc1
inactive: [1] | [2] | [3] | [5] | [7] | [8] | [12] | [13]

O=[N+]([O-])c1ccc(Cl)c(Cl)c1
not listed: [4] | [6] | [10] | [11] | [14] | [18] | [19] | [20]
inactive: all other assays above

CN(C)C(=O)Nc1cccc(C(F)(F)F)c1
inactive: [1] | [2] | [3] | [5] | [6] | [7] | [8] | [10] | [11] | [12] | [13]

Cc1cccc(C)c1NC(=O)CN1CCCC1=O
not listed: [1] | [9] | [14] | [19] | [20]
inactive: all other assays above

CC(C)CCCCCCOC(=O)c1ccccc1C(=O)OCCCCCCC(C)C
not listed: [1] | [4] | [9] | [10] | [11] | [14] | [18]
inactive: all other assays above

ClCCOCCCl
inactive: [1] | [2] | [3] | [5] | [7] | [8] | [9] | [10] | [11] | [12] | [13]

CSc1nnc(C(C)(C)C)c(=O)n1N
not listed: [4] | [15] | [17] | [19] | [20]
inactive: all other assays above

Nc1nc(N)nc(NC2CC2)n1
not listed: [14] | [15] | [17] | [18] | [19] | [20]
inactive: all other assays above

CCOC(=O)CC(SP(=O)(OC)OC)C(=O)OCC (centres undefined)
not listed: [4] | [15] | [16] | [17] | [19] | [20]
inactive: all other assays above

CC12CC1(C)C(=O)N(c1cc(Cl)cc(Cl)c1)C2=O (centres undefined)
active: [19] 1.21 µM and 1.37 µM
not listed: [1] | [4] | [14] | [15] | [16] | [17]
inactive: all other assays above

CNc1cnn(-c2cccc(C(F)(F)F)c2)c(=O)c1Cl
inactive: [1] | [2] | [3] | [5] | [7] | [8] | [9] | [10] | [11] | [12] | [13]

COP(=S)(OC)Oc1ccc(SC)c(C)c1
not listed: [1] | [6] | [14] | [19] | [20]
inactive: all other assays above

COC(C)(C)CCCC(C)C/C=C/C(C)=C/C(=O)OC(C)C (centres undefined)
not listed: [1] | [14] | [15] | [16] | [17]
inactive: all other assays above

C=CC(=O)OCCCCCC(C)C
not listed: [1] | [4] | [14] | [18]
inactive: all other assays above

O=P1(NCCCl)OCCCN1CCCl (centres undefined)
inactive: [1] | [2] | [3] | [4] | [5] | [6] | [7] | [8] | [9] | [12] | [13]

Cl[C@H]1OCCO[C@@H]1Cl
inactive: [1] | [2] | [3] | [18] | [5] | [6] | [7] | [8] | [12] | [13]

COP(=S)(OC)SCN1C(=O)c2ccccc2C1=O
active: [9] 54.5 µM
not listed: [14] | [15] | [16] | [17] | [19] | [20]
inactive: all other assays above

Oc1ccc(Cl)cc1
not listed: [6] | [9] | [10] | [11] | [15] | [17] | [19] | [20]
inactive: all other assays above

CC[N+](=O)[O-]
not listed: [4] | [14] | [15] | [17] | [18] | [19] | [20]
inactive: all other assays above

CC(=O)C1CCOC1=O (centres undefined)
not listed: [4] | [6] | [14] | [15] | [16] | [17] | [19] | [20]
inactive: all other assays above

COc1cc(-c2ccc(N)c(OC)c2)ccc1N
inactive: [1] | [2] | [3] | [5] | [6] | [7] | [8] | [13]
inactive and 27.3 µM (active): [18]
active: [16] 14.7 µM
inactive and 52 µM (active): [12]

c1ccc2c(c1)CCCC2
not listed: [1] | [4] | [9] | [14]
inactive: all other assays above

OC[C@@H](O)[C@H]1O[C@@H]2O[C@H](C(Cl)(Cl)Cl)O[C@@H]2[C@H]1O
not listed: [1] | [9] | [19] | [20]
inactive: all other assays above

Nc1ncc([N+](=O)[O-])s1
not listed: [4] | [6] | [9] | [14] | [18] | [19] | [20]
inactive: all other assays above

Cc1cccc(N)c1
not listed: [1] | [4] | [10] | [11] | [14] | [19] | [20]
inactive: all other assays above

From PubChem BioAssay (Tox21)
